Rows were chosen to be rich in hits. Some 7.5% of all compounds tested hit in one or more screens of this group.
Rab9 prom act: activators of Rab9 promoter; AID 485297; Potency, µM (doses to about 9.22 µM), most hits filed as activators; Huh7 Rab9 promoter-luciferase reporter, luminescence, 24 h; 2.8% of 320,000 active; further: nearly all actives have a fitted effect of over 60% in size
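Using Huh7 cells stably transfected with Rab9 promoter–luciferase, compounds were incubated 24 h at 37 °C, 5% CO2; luciferase luminescence was read 10 min after reagent addition.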
FLuc counter: counter-screen for miR-21 project: firefly luciferase inhibitors or activators | 6.9% of 360,000 active | purified FLuc, Km substrates, luminescence inhibition | Potency, µM (titrated, usually from 57.5 µM), usual class: inhibitors | AID 588342 | P08659; further: nearly all actives have a fitted effect of over 55% in size
Target sequence (P08659 whole entry, looked up): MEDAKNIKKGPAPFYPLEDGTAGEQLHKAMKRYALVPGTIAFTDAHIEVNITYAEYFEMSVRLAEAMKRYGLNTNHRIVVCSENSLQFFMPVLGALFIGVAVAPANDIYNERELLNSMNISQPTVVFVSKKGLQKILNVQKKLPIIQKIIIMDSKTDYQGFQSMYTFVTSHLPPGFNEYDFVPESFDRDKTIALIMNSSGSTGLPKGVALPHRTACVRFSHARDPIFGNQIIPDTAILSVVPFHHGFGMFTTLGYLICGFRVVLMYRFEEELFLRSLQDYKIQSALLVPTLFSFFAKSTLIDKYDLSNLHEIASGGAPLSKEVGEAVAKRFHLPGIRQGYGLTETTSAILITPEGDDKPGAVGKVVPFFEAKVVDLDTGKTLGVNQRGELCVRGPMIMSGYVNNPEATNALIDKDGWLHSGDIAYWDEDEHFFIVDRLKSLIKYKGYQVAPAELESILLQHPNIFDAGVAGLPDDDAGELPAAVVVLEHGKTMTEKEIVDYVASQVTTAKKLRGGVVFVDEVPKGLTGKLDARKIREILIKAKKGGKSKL
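Biochemical qHTS of compounds, final roughly 60 µM downward over six points, against 10 nM purified firefly luciferase using Km concentrations of substrates (10 uM D-luciferin, 10 uM ATP) in Tris acetate pH 7.5 buffer; luminescence output.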
NPC1 prom act: activates the NPC1 promoter; Huh7 NPC1 promoter luciferase reporter, 24 h; Potency, µM (titrated, usually from 9.22 µM), hits mostly activators; 2.4% of 320,000 active; AID 485313; further: nearly all actives have a fitted effect of over 60% in size
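Luciferase expression driven by the NPC1 promoter was measured in stably transfected Huh7 cells after a 24 h compound incubation, using a luciferase reagent and a luminescence read.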
Luc counter: counter-screen: inhibitors of Kinase-Glo firefly luciferase | Kinase-Glo luciferase, ATP luminescence, 8 min | Potency, µM (top dose mostly 38.3 µM), hits mostly inhibitors | 0.28% of 200,000 active | AID 1379; further: nearly all actives have a fitted effect of over 60% in size
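Compound is pinned into ATP-containing buffer (10 uM ATP, imidazole pH 7.2, 7 mM MgCl2). Kinase-Glo luciferase reagent is then added. Light output is recorded following an 8-min room-temperature incubation.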
SMN2 splice up: increases expression of the SMN2 splice variant; HEK293 SMN2-luciferase splicing reporter, luminescence, 30-36 h; Potency, µM (series often up to 46.1 µM), hits mostly activators; 2.8% of 210,000 active; further: nearly all actives have a fitted effect of over 55% in size
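qHTS luciferase splicing reporter: luminescence rises when SMN2 exon 7 is included in transfected HEK293 cells. Compound exposure lasted 30-36 h at 37C, with 4.5 mM final sodium butyrate as control, followed by a ONE-Glo read.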
ELG1 genotoxic: genotoxicity induction in ELG1-luciferase HEK293T cells. 1.3% of 330,000 active. HEK293T ELG1-luciferase reporter, luminescence, 16 h. Potency, µM (highest dose often 46 µM), hits mostly activators. AID 504466; further: nearly all actives have a fitted effect of over 60% in size
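After overnight (16 hr) compound treatment at 37 °C, ELG1-luciferase HEK293T cells were lysed with ONE-Glo; luminescence quantified 30 min later at room temperature.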
Numbers stand for hits; - = inactive; ? = inconclusive; . = not tested or not shown. The call rests on the fitted dose curve; in most records, active means well fitted curve in the direction sought with a large enough effect; inconclusive means small, poorly fitted or top-dose-only effect, or another doubt; inactive means no such curve, though single readings can be large; an effect the other way counts as inactive or inconclusive.

SMILES | Rab9 prom act | FLuc counter | NPC1 prom act | Luc counter | SMN2 splice up | ELG1 genotoxic
Cc1c(C(=O)NCc2cccc(Cl)c2)sc2nc3n(c(=O)c12)CCC3 | . | - | . | . | . | .
O=c1c2ccccc2nc2sc(Nc3cccc4ccccc34)nn12 | . | - | . | . | . | .
CC1(C)S[C@H]2[C@@H](NC(=O)C(N)c3ccccc3)C(=O)N2[C@H]1C(=O)O (stereo partly drawn) | . | . | . | - | . | .
O=C(NCCC1=CCCCC1)c1ccc(Cl)cc1 | 0.28µM | 1.3µM | 0.32µM | - | . | ?
O=C(CCc1ccccc1)Nc1cccnc1Cl | - | - | - | . | . | -
O=C(Nc1ccccc1C(=O)O)c1ccc(Br)o1 | ? | 19µM | ? | - | - | ?
CCc1c(C)sc2nc3c(C(=O)N4CCOCC4)cc(C(=O)c4cc(F)ccc4O)cn3c(=O)c12 | - | - | - | - | - | -
O=C(C1CCCCC1)N(Cc1cccnc1)c1nc2c(F)cccc2s1 | . | - | . | . | . | .
Cc1ccc2sc(-c3ccc(NC(=O)c4cc(-n5cnnc5)ccc4Cl)cc3)nc2c1 | ? | 6µM | ? | - | 13µM | -
CC(C)(C)NC(=O)Nc1ccc(Br)cc1 | 2.5µM | 15µM | ? | . | . | ?
COC(=O)CSc1cnc2ccccc2n1 | . | - | . | - | - | .
O=C(Nc1ccc2ccccc2n1)c1ccccc1 | 0.891µM | 2.39µM | 2.24µM | . | . | ?
Cc1c(Cl)cccc1NC(=O)CCn1nc(C)c2c(C)n(-c3ccccc3)nc2c1=O | . | - | . | . | . | .
Cn1c(=O)n(C)c2cc(NC(=O)c3ccc(F)cc3)ccc21 | - | ? | - | . | . | ?
CC1CCN(c2ccc(NC(=O)c3ccc([N+](=O)[O-])o3)cc2)CC1 | 2µM | 1.1µM | ? | . | . | 3.7µM
COc1ccc(-c2cnnc(N/N=C/c3ccc(OC)c(OC)c3)n2)cc1 | - | 2.69µM | - | - | . | -
Brc1c(-c2ccccc2)nc2n1Cc1ccccc1-2 | 4µM | 0.85µM | ? | . | . | 18µM
COc1cccc(NC(=O)c2oc3ccc(S(=O)(=O)N(C)C4CCCCC4)cc3c2C)c1 | . | - | . | . | . | .
O=C(O)COc1ccc2occ(C(=O)c3ccccc3)c2c1 | - | ? | - | - | - | -
CCN1CCN(c2ccc(NC(=O)c3ccco3)cc2Cl)CC1 | ? | 17µM | ? | . | . | ?
COc1cc(C)ccc1OCC(=O)NC1CCCCCC1 | ? | 16.9µM | ? | . | . | ?
COc1ccc(/C=N/Nc2nc(Nc3ccccc3)nc(N3CCCCC3)n2)cc1OC | ? | 1.1µM | ? | - | - | -
O=C(Nc1ccc2oc(-c3ccccc3)nc2c1)c1ccc2c(c1)OCCO2 | - | 5.4µM | - | - | - | -
O=C(CSc1nc2ccccc2n1Cc1ccccc1)N1CCN(c2ccc(F)cc2)CC1 | . | - | . | . | - | .
COc1cc(CNc2ncn[nH]2)ccc1OCc1cccc(C)c1 | ? | 19µM | ? | - | . | ?
SMILES | Rab9 prom act | FLuc counter | NPC1 prom act | Luc counter | SMN2 splice up | ELG1 genotoxic
O=C(c1ccc(N2CCOCC2)cc1)c1cccs1 | 1.1µM | 1.9µM | 0.89µM | - | 2.5µM | ?
CCOc1ccc(CCNC(=O)CSc2nc3ccccc3nc2Cc2ccc(C)cc2)cc1OCC | . | - | . | . | - | .
Cc1cc(=O)[nH]c(SCCOc2ccc(OC(C)C)cc2)n1 | ? | 15µM | ? | - | ? | 5.2µM
COc1ccc(C(=O)CCNc2cccc(Cl)c2)cc1 | 3.5µM | ? | ? | - | ? | ?
O=C(CCN1C(=O)c2ccccc2C1=O)Nc1ccc(-c2nc3ccccc3s2)cc1 | 0.398µM | ? | 1.26µM | . | . | 10.3µM
N#Cc1c(N)nc2c(c1-c1ccc3c(c1)OCO3)CCc1ccccc1-2 | - | - | - | - | ? | -
Cc1ccc(C)c(N2CCN(S(=O)(=O)c3cn(C)c(C)n3)CC2)c1 | . | - | . | . | . | .
O=C(Nc1ccc2oc(-c3cccnc3)nc2c1)c1ccc2c(c1)OCCO2 | - | 2.4µM | - | - | . | ?
COc1ccc(C(=O)CSc2ccc(-c3ccc(C)cc3)nn2)cc1 | - | 11µM | - | - | 14µM | -
Cn1cccc1C(=O)Nc1nc(-c2ccccn2)cs1 | 1.8µM | 8.5µM | 2µM | 11µM | - | -
COC(=O)CSc1ccc(-c2nc3ccc(C)cc3[nH]2)cn1 | - | 2.7µM | - | - | - | ?
CCN(CC)c1ccc(/C=N/N2C(=O)c3ccccc3C2=O)cc1 | - | 4.3µM | - | - | - | -
CC1=NN(c2ccc(C)cc2)C(=O)/C1=C/c1ccc(-c2cc([N+](=O)[O-])ccc2O)o1 | - | 12µM | - | . | . | -
CCc1ccc(Nc2ncc3c(n2)CC(C)CC3=O)cc1 (stereo not drawn) | 1.26µM | ? | 2µM | - | . | ?
Cc1ccc2[nH]c(CSc3nnc(NC(=O)COc4ccc(F)cc4)s3)cc(=O)c2c1 | . | - | . | . | . | .
CC1=NN(c2ccc(Cl)cc2)C(=O)C1 | - | - | - | - | - | -
COc1ccc(/C=C/C(=O)Oc2ccc(/C=N/NC(=O)COc3c(C)cccc3C)cc2)cc1 | - | - | - | - | ? | -
COC(=O)c1ccccc1NC(=O)c1ccc2c(c1)OCCCO2 | 2µM | 19µM | ? | . | . | ?
O=C(CSc1c2c(nc3ccccc13)CCC2)Nc1ccc(F)cc1F | . | - | . | . | - | .
CCN1CCN(c2ccc(NC(=O)c3cccc(F)c3)cc2Cl)CC1 | 3.5µM | 17µM | ? | - | . | ?
CCCCCCN(CCCCCC)C(=O)Cc1c(-c2ccc(Cl)cc2)[nH]c2ccc(Cl)cc12 | . | . | . | - | - | .
Cc1occc1C(=O)Nc1cccc(C(=O)NCc2ccccc2)c1 | - | - | - | - | - | -
O=C(Nc1nnc(-c2ccccc2Cl)s1)c1ccccc1F | 3.98µM | - | 3.16µM | . | . | ?
O=C(NC(=S)Nc1ccc(CN2CCCCC2)cc1)c1ccco1 | - | - | - | - | - | -
COc1ccc(-c2nc(Cn3c(=O)cc(-c4ccccc4)c4c(C)nn(C)c43)c(C)o2)cc1OC | . | - | . | . | . | .
SMILES | Rab9 prom act | FLuc counter | NPC1 prom act | Luc counter | SMN2 splice up | ELG1 genotoxic
CCN1/C(=C/C(=O)c2ccco2)Sc2ccccc21 | ? | 24µM | - | - | - | -
COc1ccc(-c2nn(-c3ccccc3)cc2C(=O)O)cc1OC | - | 15µM | - | - | - | -
COc1ccc(-c2nnc(Nc3ccc(OCC(N)=O)cc3)c3ccccc23)cc1 | . | - | . | . | - | .
O=C(NCCc1ccccc1)c1cc(Sc2ccc(F)cc2F)nc2ccccc12 | . | - | . | . | . | .
N#CCSc1ncccc1-c1nc2ccccc2[nH]1 | - | - | - | - | - | -
CCN(CC)S(=O)(=O)c1ccc(NC(=S)NC(=O)CC(C)C)cc1 | - | - | - | - | - | -
